# Compound activity deposited in PubChem BioAssay by several laboratories.
# Rows were chosen to be rich in hits. Some 1.9% of all compounds tested hit in one or more screens of this group.
# S1P3 antag: S1P3 receptor antagonists, primary screen, cell-based; Sphingosine 1-phosphate receptor 3 (Homo sapiens), Q99500; CHO S1P3 NFAT-BLA reporter, FRET fluorescence, antagonist mode; inhibition, % at 4.98 µM; actives 0.27% (n = 170,000);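 active = inhibition above the plate cutoff, the mean inhibition of test wells on that plate plus 3 SD, cut at about 28% in these data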;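 also: cells challenged with S1P at its EC80 of 0.8 µM; blue over green emission ratio from cleaved BLA substrate after 4 h stimulation; 0% = S1P-stimulated wells and 100% = unstimulated DMSO-only wells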
# PGE2 EP2 inh: human EP2 receptor antagonists, primary screen, TR-FRET cAMP, C6 glioma cells. actives 0.52% (n = 260,000). AID 1422, 2008. inhibition, % at 25 µM. C6 glioma cells expressing human EP2; cells stimulated with saturating PGE2. Prostaglandin E2 receptor EP2 subtype (Homo sapiens), P43116;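 active = percent inhibition above 40 after rounding to a whole number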;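 also: rat C6 glioma host cells with rolipram phosphodiesterase inhibitor present; the protocol text gives 20 µM as final concentration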
# S1P4 antag: S1P4 receptor antagonists, primary screen, cell-based | actives 0.26% (n = 220,000) | S1P4-expressing cells, antagonist mode, reporter read-out | Sphingosine 1-phosphate receptor 4 (Homo sapiens), O95977 | inhibition, % at 4.98 µM; in the data active = inhibition above about 29%;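 also: 0% = wells stimulated with agonist and 100% = vehicle wells without agonist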
# Target sequence (O95977 whole entry, looked up): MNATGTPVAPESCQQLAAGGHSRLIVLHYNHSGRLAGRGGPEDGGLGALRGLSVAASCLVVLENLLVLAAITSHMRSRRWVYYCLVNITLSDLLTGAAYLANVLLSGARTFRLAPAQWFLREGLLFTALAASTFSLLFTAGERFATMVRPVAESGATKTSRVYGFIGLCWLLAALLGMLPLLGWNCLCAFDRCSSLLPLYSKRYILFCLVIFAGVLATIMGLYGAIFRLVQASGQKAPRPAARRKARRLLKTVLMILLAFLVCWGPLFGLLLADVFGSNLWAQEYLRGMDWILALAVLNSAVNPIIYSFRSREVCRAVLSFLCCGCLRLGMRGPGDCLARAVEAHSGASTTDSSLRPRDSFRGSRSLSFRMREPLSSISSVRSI
# EP2 modulator: EP2 receptor modulators, cAMP readout, primary screen, cell-based, HTRF cAMP, PGE2 stimulation; Prostaglandin E2 receptor EP2 subtype (Homo sapiens), P43116; EP2-expressing cells, cAMP HTRF FRET, PGE2 co-stimulation; induction, % at 25 µM; actives 0.83% (n = 260,000);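 active = compounds whose cAMP rise, as percent of the full-agonist control response, exceeds 60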;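 also: rat C6 glioma line stably carrying human EP2 under a CMV promoter; the protocol text gives 20 µM as final concentration; 100% = response of wells given 1 µM PGE2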
# Pf gametocyte: late stage P. falciparum gametocyte viability inhibitors, primary screen, ATP luminescence, HTS; P. falciparum stage V gametocytes, 24 h; inhibition, % at 10.9 µM; actives 0.065% (n = 150,000); AID 743093, 2013;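 active = inhibition above the mean plus 3 SD of compounds within the control limits, set per campaign, cut at about 38% in these data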;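 also: 0% = DMSO wells and 100% = medium only without gametocytes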
# S1P4 ag: S1P4 receptor agonists, primary screen, cell-based; Sphingosine 1-phosphate receptor 4 (Homo sapiens), O95977; S1P4-expressing cell line, agonist reporter assay; activation, % at 4.98 µM; actives 0.35% (n = 220,000); in the data active = activation above about 11%;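 also: 0% = DMSO vehicle and 100% = reference agonist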
# The depositor's hits bear a star; . = not tested or not shown; ! = a repeat was not active.
SMILES,S1P3 antag,PGE2 EP2 inh,S1P4 antag,EP2 modulator,Pf gametocyte,S1P4 ag
COCCCn1c(=S)[nH]c2sc3c(c2c1=O)CCCS3,0,45*,-8,-2,.,0
Cc1cc(Cc2c(C)c(C)c(Cc3cc(C)cc(C(C)(C)C)c3O)c(C)c2C)c(O)c(C(C)(C)C)c1,.,55*,.,16,.,.
CC1(C)C=C(c2ccc(O)cc2)CC(C)(C)N1,16,-5,14,-2,.,20*
Nc1ccccc1-c1n[nH]c(=S)s1,-10,67*,-7,0,.,1
Cc1cc2cc(C(c3nnnn3C(C)(C)C)N3CCN(Cc4ccccc4)CC3)c(=O)[nH]c2cc1C (stereo not drawn),.,91*,.,11,.,.
Cc1cc2cc(C)c3nnc(SCC(=O)Nc4cccc(O)c4)n3c2cc1C,.,7,.,-24,.,.
C=CCNC(=S)NNc1nc(N2CCCC2)nc(N2CCCC2)n1,.,.,.,.,3,.
O=C(NCc1ccccc1F)C1CCN(C(=O)NCc2ccccc2)CC1,68*,5,3,10,20,-1
Cc1ccc(NC(=O)COc2ccc(S(=O)(=O)N3CCCC3)cc2)c(C)c1,.,8,.,-48,.,.
CN(c1ccc(C(=O)N2CCOCC2)cc1)S(C)(=O)=O,.,146*,4,-8,-5,0
COc1ccccc1NC(=O)c1sc(NC(=O)COc2ccccc2)c(C#N)c1C,.,13,.,66*,.,.
CCN1C(=O)c2cccc3c(NC(=O)C(C)(C)C)ccc1c23,4,50*,3,-11,-5,0
COc1cc(/C=C2\SC(=S)N(CCC(=O)Nc3cccc(C)c3C)C2=O)cc(OC)c1OC,.,6,.,-2,.,.
O=C(/C=C/c1ccco1)Nc1cccc(C(=O)Nc2nccs2)c1,.,13,.,-61,.,.
Cc1ccc(C)c2[nH]c(=O)c(CN(C(=S)NCCc3ccccc3)C3CCCCC3)cc12,.,19,.,-18,.,.
O=C1C(Nc2ccccc2)=C(N2CCCCC2)C(=O)c2ccccc21,.,23,0,-4,.,0
CCC(C)C(=O)N1CCCC(c2nc(-c3cccs3)no2)C1 (stereo not drawn),.,19,-6,-10,.,1
O=C(Cn1ccc2ccc(F)cc21)Nc1cccc(C(=O)N2CCCCC2)c1,.,4,.,-54,.,.
Cc1ccc(C(=O)N2CCC(O)CC2)c(N2CCN(C(=O)c3ccco3)CC2)n1,.,3,.,-7,.,.
COc1ccc(/C(O)=C2/C(=O)C(=O)NC2c2ccc(Cl)cc2Cl)cc1OC (stereo not drawn),.,15,.,13,.,.
COCCNC(=O)CSc1cc(-c2ccccc2)c2ccc(OC)cc2n1,-8,11,-42,63*,22,-2
Cc1sc2ncnc(SCC#N)c2c1C,13,23,-5,49,.,1
COc1ccc(-c2nc(NC(=O)c3[nH]c(C)c(C(C)=O)c3C)sc2C)cc1,4,100*,-6,-64,-14,-2
CCC(C)C(=O)Nc1nnc(C(C)C)s1 (stereo not drawn),.,9,.,-22,.,.
O=C(C1CCCCC1)N1CCC[C@@H]1Cn1nnc2ccccc21,.,0,.,-14,.,.
SMILES,S1P3 antag,PGE2 EP2 inh,S1P4 antag,EP2 modulator,Pf gametocyte,S1P4 ag
C[C@@]12CC[C@H]3c4ccc(O)cc4CC[C@@H]3[C@H]1CC[C@H]2OC(=O)CCc1ccccc1,.,42*,.,23,.,.
O=C(O)C1CSC(c2c(Cl)cccc2Cl)N1 (stereo not drawn),.,1,.,23,.,.
NC(=O)CC(NC(=O)c1ccc(Br)cc1)c1ccc(NCc2ccc(F)c(F)c2)c([N+](=O)[O-])c1 (stereo not drawn),.,43*,.,-16,.,.
Cc1cc(C)n(C(=O)CNC(=O)Cc2ccccc2)n1,-4,8,-29,-95,.,5
NC(=O)CC(NC(=O)c1ccc(Br)cc1)c1ccc(NCc2ccc(F)cc2)c([N+](=O)[O-])c1 (stereo not drawn),.,51*,.,-36,4,.
Cc1ccc(/C=C2/C(=O)ON=C2c2ccccc2)o1,-10,80*,-3,-50,6,0
Oc1ccc(/C=N/Nc2cccc3cccnc23)c(O)c1,.,51*,10,-16,6,0
COc1cc(OC)c(S(=O)(=O)N2CCCc3ccccc32)cc1NC(C)=O,.,6,.,0,.,.
CCOC(=O)C1=C(c2ccccc2)Nc2ncnn2C1c1ccc(OCC)c(OC)c1 (stereo not drawn),.,14,.,-39,.,.
CCOC(=O)c1sc2ccccc2c1OC(=O)c1ccccc1,.,12,2,65*,7,1
O=C(NC1CCCCC1)C(c1ccco1)N(Cc1ccco1)C(=O)Cc1c[nH]c2ccccc12 (stereo not drawn),.,10,.,35,.,.
CCCn1nnc(NC(=O)c2sc3ccccc3c2Cl)n1,-30,64*,-4,8,.,0
CSc1ccccc1N=Cc1nc(-c2ccccc2)oc1O,15,9,-15,61*,.,0
CC1CC(C)(C)N2C(=O)C3(Nc4ccccc4S3)c3cccc1c32 (stereo not drawn),.,5,-8,58,.,-2
CC(C)Oc1ccccc1Cn1c(=O)sc2ccccc21,.,9,.,83*,.,.
CCC(CC)c1nnc(NC(=O)CCCOc2ccccc2)s1,.,9,.,62*,.,.
Cc1ccc(-c2cc(C(F)F)n3ncc(C(=O)N4CCCC4)c3n2)cc1,.,19,.,-89,.,.
CCN(CC)c1ncnc2scc(C3COc4ccccc4O3)c12 (stereo not drawn),.,12,-4,64*,.,1
CCOc1ccc(NC(=O)CSc2nc3ccc(OC)cc3cc2C)cc1,.,14,.,1,.,.
Oc1ccccc1C=NCCCCCCN=Cc1ccccc1O,-5,5,-24,62*,-10,0
CCC(C)(C)n1nnnc1CN(Cc1ccc(OC)cc1)Cc1cc2ccc(C)cc2[nH]c1=O,.,10,.,10,.,.
CC(C(=O)NCC(c1ccccc1F)N1CCCC1)N1C(=O)NC(C)(C)C1=O (stereo not drawn),.,2,.,13,.,.
COC(=O)CSc1ccc(-c2nc3ccc(C)cc3[nH]2)cn1,.,59*,2,-22,.,-1
CC(=O)Nc1ccc(C(=O)c2ccccc2)cc1,-46,5,-16,0,.,-1
C=CCn1c(-c2ccccc2)cc(SC)c(C#N)c1=O,-15,13,-18,60,11,0
COc1ccc(-c2cc(C(F)F)n3ncc(C(=O)NCc4cccnc4)c3n2)cc1,.,8,.,12,.,.
O=C(NCC(=O)N1CCCCC1)c1ncoc1-c1ccc(F)cc1,.,5,.,-66,.,.
Cc1cc(C)c(Nc2cc(S(=O)(=O)O)c(N)c3c2C(=O)c2ccccc2C3=O)c(C)c1,-2,16,-3,30,20,1
